# Tests used:
# [1] = test system: CHO; test: % viability of CHO cells (MTT); higher = less toxic; conditions: 48 h
# In short: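 CHO cells seeded at 10^6 cells/well were exposed to compound at 2 or 20 µM for 48 h. Survival, as percent of untreated cells, was measured with the colorimetric tetrazolium (MTT) assay.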
# [2] = test system: HepG2-A16-CD81; test: % inhibition of HepG2 viability (CellTiter-Glo); higher = more toxic; conditions: 5 µM
# [3] = test system: Plasmodium falciparum NF54 stage IV/V gametocytes; test: % inhibition of gametocyte viability (PrestoBlue); higher = more inhibition; conditions: 48 h
# In short: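 Compound was tested at 1 or 5 µM against Stage IV/V NF54 gametocytes plated at 100 µL/well (2% gametocytaemia, 5% haematocrit). After 48 h of stationary, hypoxic incubation at 37 °C, 10 µL PrestoBlue was added for 2 h before reading 612 nm fluorescence from 70 µL of transferred supernatant. Gametocyte viability inhibition, as a percentage, was scaled against vehicle and kill controls from a single run.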
# [4] = test system: Plasmodium falciparum NF54 asexual blood stage; test: % inhibition of asexual blood stage proliferation (pLDH); higher = more inhibition; conditions: 72 h
# In short: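 In 96-well plates, compound at 2 or 20 µM was added to Plasmodium falciparum NF54 ring-stage cultures (1% haematocrit, 2% parasitaemia). Plates were incubated for 72 h at 37 °C in 4% CO2, 3% O2 and 93% N2, and survival was then read at 620 nm using the parasite lactate dehydrogenase assay. Inhibition of asexual proliferation, expressed as a percentage, was normalised to controls.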
# [5] = test system: Plasmodium falciparum NF54 stage IV/V gametocytes; test: % inhibition of gametocyte viability (ATP bioluminescence); higher = more inhibition; conditions: 24 h
# In short: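 Density gradients were used to enrich stage IV/V NF54 gametocytes, which were then seeded into 96-well plates at 30,000 per well with compound at 1 or 5 µM. The plates were incubated at 37 °C for 24 h, and ATP was measured with the Promega BacTiter Glo bioluminescence system. Percent inhibition of gametocyte viability was normalised to the plate controls from a single run.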
# [6] = test system: Plasmodium falciparum NF54 stage IV/V gametocytes; test: % inhibition of gametocyte viability (luciferase reporter); higher = more inhibition; conditions: 48 h
# In short: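 Percent inhibition came from luminescence and was normalised to controls in a single run. Gametocytes (stage IV/V, NF54-Pfs16-GFP-Luc line, 2% gametocytaemia, 2% haematocrit) were treated with compound at 1 or 5 µM and incubated for 48 h at 37 °C without agitation under hypoxia. Readings used 30 µL lysate with 30 µL Promega luciferin substrate on a GloMax-Multi+ reader, integrating for 10 s.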
# [7] = test system: Plasmodium berghei ANKA liver stage in HepG2-A16-CD81; test: % inhibition of liver stage parasite viability (luciferase); higher = more inhibition; conditions: 5 µM; 48 h
# Description: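 Single-concentration screen of the MMV Pandemic Response Box. P. falciparum NF54 asexual blood stages: pLDH assay, 72 h at 37 °C, 2 and 20 µM, n=2. Stage IV/V gametocytes (NF54): luciferase reporter (NF54-Pfs16-GFP-Luc, 48 h), ATP bioluminescence (24 h) and PrestoBlue (48 h) at 1 and 5 µM, n=1. P. berghei liver stage (luciferase in HepG2-A16-CD81, 48 h post infection) at 5 µM, n=4. All normalised to DMSO and kill controls as % inhibition.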
# 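For % inhibition of HepG2 viability (CellTiter-Glo) in this document: HepG2-A16-CD81 hepatoma cells plated as in the liver-stage assay but without sporozoites, with DMSO wells as negative and 25 µM puromycin as positive control.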
Compound,% viability of CHO cells ([1]; 2 µM) [%],% viability of CHO cells ([1]; 20 µM) [%],% inhibition of HepG2 viability [2] [%],% inhibition of gametocyte viability ([3]; 1 µM) [%],% inhibition of gametocyte viability ([3]; 5 µM) [%],% inhibition of asexual blood stage proliferation ([4]; 2 µM) [%],% inhibition of asexual blood stage proliferation ([4]; 20 µM) [%],% inhibition of gametocyte viability ([5]; 1 µM) [%],% inhibition of gametocyte viability ([5]; 5 µM) [%],% inhibition of gametocyte viability ([6]; 1 µM) [%],% inhibition of gametocyte viability ([6]; 5 µM) [%],% inhibition of liver stage parasite viability [7] [%]
CN(C)CC(=O)Nc1ccc2[nH]c(=O)c3ccccc3c2c1,97.8,109,-2.53,< 0,< 0,24.3,32.5,11.1,2.31,< 0,4.93,9.83
COC(=O)Nc1nc2cc(Sc3ccccc3)ccc2[nH]1,103,101,32.9,< 0,11.8,-7.16,5.37,3.38,< 0,< 0,< 0,-25.4
O=C(Nc1ccccc1C(=O)O)c1cccc(Oc2ccccc2)c1,113,61,6.41,37.4,5.84,-5.74,-12.5,< 0,< 0,< 0,< 0,-3.28
O=S(=O)(Nc1ccc(-n2cccc2)cc1)c1ccc(Cl)c(Cl)c1,95,90.4,-0.822,< 0,< 0,6.75,24,< 0,< 0,< 0,< 0,38
CC1(C)CC(NC(=O)C(=O)Nc2ccc(Cl)cc2)CC(C)(C)N1,87.7,57.9,-9.07,22.5,17.1,-0.102,60.5,0.497,3.94,3.24,13.9,31.6
Nc1nc(-c2ccccc2)nc2[nH]nc(Nc3ccc(C(F)(F)F)cc3)c12,80.5,60.9,-9.27,15,7.65,20,80.5,< 0,< 0,< 0,< 0,53.1
NC(=O)c1ccc(I)c([N+](=O)[O-])c1,110,112,14.3,17.8,30.4,1.16,51.2,< 0,< 0,0.24,< 0,20.9
Nc1nnnn1CCOc1c2[nH]c3ccc(Cl)cc3c2cc2c1[nH]c1ccc(Cl)cc12,98.6,121,5.71,< 0,< 0,11.9,95.2,< 0,< 0,< 0,31.2,24.1
CN1CCN(Cc2ccc(-c3cnc4[nH]cc(-c5ccc6[nH]ccc6c5)c4c3)cc2)CC1,68,26.3,21.4,10,< 0,66,66.9,11,65.5,< 0,< 0,33.2
O=C(/C(=C/c1ccc(Cl)cc1Cl)n1ccnc1)c1ccc(Cl)cc1,108,113,-2.24,38.5,85.8,56.2,75.6,40.3,86.2,80.5,99.8,26.7
O=C(CCc1ccc2c(c1)OCO2)NCc1ccc(-c2ccccc2F)cc1,87.7,94.9,8.8,< 0,< 0,-4.07,-11.2,4.23,< 0,< 0,< 0,43.9
Cc1cccc(C)c1C(=O)Nc1nc(-c2ccccn2)cc2ccccc12,104,17.3,32.4,13.5,53.2,79.3,104,73.4,90.8,< 0,68.3,73.3
N=C(N)NCCCCC(=O)Nc1cc(C(F)(F)F)cc(NC(=O)c2cc(C(=O)Nc3cc(C(F)(F)F)cc(NC(=O)CCCCNC(=N)N)c3O[C@@H]3CCNC3)ncn2)c1O[C@@H]1CCNC1,120,43,15,< 0,< 0,76.8,114,9.98,39.3,19.3,78.2,35.9
Nc1nc(-c2ccccc2)nc2c1ncn2[C@@H]1O[C@H](COS(=O)(=O)NC(=O)c2ccccc2O)[C@@H](O)[C@H]1O,102,129,3.69,16.3,11,19.4,71.1,< 0,< 0,< 0,< 0,2.37
O=C(Nc1nnc(-c2ccc(Cl)cc2)o1)c1nc2ccccc2s1,111,92.6,0.777,6.81,13.9,73.6,91.4,1.06,< 0,1.1,< 0,11
COc1cc(C2C3=C(CC(C)(C)CC3=O)Nc3ccccc3N2C(C)=O)ccc1OCc1ccccc1 (centres undefined),174,58,3.3,< 0,13.3,-1.82,14.6,3.07,< 0,< 0,< 0,25.5
O=C(Nc1ccc(-c2ccccc2)cc1)C1=C(O)C(Cc2ccccc2)OC1=O (centres undefined),93.6,90.4,13.1,< 0,13.8,39.5,101,< 0,< 0,< 0,< 0,44.3

# Reference: the supplement of paper PMC7801607
